The supplement of paper PMC11732987, “Enantioselective OTUD7B fragment discovery through chemoproteomics screening and high-throughput optimisation” (Communications Chemistry, 2025)

Tests used:
Experiment in all cases: log2 ratio of Biotin-Ahx-Ub-VS probe labelling (fragment/DMSO); higher = less target engagement (more negative = stronger competition), active = hit call of the paper (q ≤ 0.05, log2 ratio ≤ -1)
Conditions in all cases: compound concentration: 200 uM; treatment time: 3 h
USP19 = target: T1, USP19 (UniProt O94966)
T1 sequence (whole entry): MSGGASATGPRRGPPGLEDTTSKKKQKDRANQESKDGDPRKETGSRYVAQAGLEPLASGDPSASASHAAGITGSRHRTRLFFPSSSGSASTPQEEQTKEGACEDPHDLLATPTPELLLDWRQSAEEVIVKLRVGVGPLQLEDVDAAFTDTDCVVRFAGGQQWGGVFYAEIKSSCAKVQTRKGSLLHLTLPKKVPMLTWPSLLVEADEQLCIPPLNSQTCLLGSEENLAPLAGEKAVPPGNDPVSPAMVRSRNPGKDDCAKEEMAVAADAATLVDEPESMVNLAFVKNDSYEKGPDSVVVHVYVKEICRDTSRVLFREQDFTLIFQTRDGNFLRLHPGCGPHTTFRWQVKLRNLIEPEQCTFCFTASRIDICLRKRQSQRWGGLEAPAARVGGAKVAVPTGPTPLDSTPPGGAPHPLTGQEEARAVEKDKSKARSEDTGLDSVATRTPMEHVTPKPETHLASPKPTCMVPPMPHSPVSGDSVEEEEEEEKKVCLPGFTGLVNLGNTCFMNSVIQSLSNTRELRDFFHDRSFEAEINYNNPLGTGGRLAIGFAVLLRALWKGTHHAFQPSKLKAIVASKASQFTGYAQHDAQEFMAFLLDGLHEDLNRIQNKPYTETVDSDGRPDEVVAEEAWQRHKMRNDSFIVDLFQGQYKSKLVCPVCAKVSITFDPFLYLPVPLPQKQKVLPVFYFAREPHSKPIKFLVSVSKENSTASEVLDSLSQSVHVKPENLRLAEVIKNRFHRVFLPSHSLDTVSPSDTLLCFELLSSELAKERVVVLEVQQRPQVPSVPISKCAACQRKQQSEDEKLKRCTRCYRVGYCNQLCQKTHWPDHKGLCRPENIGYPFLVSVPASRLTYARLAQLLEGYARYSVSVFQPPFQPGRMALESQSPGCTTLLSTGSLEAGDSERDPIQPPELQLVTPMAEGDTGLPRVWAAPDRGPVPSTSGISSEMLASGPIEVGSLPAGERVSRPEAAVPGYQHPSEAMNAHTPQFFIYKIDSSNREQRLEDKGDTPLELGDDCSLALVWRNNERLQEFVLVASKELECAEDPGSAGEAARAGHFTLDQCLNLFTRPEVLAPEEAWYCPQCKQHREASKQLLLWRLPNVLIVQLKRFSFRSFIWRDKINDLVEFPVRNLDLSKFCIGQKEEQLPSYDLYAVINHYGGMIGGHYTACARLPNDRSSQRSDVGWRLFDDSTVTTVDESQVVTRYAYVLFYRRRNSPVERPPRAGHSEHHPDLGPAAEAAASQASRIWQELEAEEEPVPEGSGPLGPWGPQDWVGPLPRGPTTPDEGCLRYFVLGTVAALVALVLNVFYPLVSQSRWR
Summary of the method: (§1)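 HEK293T lysate, 495 µg per sample in Tris/CHAPS/IGEPAL buffer with protease inhibitors, was treated in triplicate with fragment at 200 µM or vehicle for 3 h and then with Biotin-Ahx-Ub-VS at 0.5 µM final for 1 h. Labelled DUBs were NeutrAvidin-enriched, digested with LysC and trypsin, and run by diaPASEF LC-MS/MS. Spectronaut label-free quantities were global-median-normalised, and values are average log2 fragment/vehicle ratios by unpaired t-test on proteins with ≥2 unique peptides.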

USP24 = USP24 (UniProt Q9UPU5)
Summary of the method: as §1

USP25 = target: T2, USP25 (UniProt Q9UHP3)
T2 sequence (whole entry): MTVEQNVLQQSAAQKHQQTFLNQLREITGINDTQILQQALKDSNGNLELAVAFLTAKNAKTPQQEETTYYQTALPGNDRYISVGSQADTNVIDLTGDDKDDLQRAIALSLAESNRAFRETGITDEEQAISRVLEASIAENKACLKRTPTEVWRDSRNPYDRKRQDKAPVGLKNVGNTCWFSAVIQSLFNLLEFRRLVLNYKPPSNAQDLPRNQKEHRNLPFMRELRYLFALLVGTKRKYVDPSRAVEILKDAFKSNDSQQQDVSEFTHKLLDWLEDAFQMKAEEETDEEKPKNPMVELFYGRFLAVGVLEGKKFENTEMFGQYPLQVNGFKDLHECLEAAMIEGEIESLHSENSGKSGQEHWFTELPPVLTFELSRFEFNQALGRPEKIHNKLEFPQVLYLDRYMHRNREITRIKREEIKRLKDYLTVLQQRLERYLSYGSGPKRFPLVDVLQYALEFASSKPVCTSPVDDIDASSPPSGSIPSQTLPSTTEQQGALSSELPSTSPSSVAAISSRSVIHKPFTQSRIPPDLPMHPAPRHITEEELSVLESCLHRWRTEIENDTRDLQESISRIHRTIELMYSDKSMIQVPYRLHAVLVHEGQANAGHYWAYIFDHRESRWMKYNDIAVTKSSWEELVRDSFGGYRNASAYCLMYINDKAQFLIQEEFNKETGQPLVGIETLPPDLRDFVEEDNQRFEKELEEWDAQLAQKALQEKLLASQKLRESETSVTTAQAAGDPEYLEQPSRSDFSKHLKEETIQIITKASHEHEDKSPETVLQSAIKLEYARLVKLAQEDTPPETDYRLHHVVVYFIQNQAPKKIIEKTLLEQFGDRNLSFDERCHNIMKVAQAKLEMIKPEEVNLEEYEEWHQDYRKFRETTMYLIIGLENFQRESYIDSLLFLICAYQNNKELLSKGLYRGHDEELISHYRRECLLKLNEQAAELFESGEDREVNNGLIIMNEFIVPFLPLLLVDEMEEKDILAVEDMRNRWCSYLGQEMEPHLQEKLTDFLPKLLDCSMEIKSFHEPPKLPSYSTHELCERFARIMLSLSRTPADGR
Summary of the method: as §1

USP28 = target: T3, USP28 (UniProt Q96RU2)
T3 sequence (whole entry): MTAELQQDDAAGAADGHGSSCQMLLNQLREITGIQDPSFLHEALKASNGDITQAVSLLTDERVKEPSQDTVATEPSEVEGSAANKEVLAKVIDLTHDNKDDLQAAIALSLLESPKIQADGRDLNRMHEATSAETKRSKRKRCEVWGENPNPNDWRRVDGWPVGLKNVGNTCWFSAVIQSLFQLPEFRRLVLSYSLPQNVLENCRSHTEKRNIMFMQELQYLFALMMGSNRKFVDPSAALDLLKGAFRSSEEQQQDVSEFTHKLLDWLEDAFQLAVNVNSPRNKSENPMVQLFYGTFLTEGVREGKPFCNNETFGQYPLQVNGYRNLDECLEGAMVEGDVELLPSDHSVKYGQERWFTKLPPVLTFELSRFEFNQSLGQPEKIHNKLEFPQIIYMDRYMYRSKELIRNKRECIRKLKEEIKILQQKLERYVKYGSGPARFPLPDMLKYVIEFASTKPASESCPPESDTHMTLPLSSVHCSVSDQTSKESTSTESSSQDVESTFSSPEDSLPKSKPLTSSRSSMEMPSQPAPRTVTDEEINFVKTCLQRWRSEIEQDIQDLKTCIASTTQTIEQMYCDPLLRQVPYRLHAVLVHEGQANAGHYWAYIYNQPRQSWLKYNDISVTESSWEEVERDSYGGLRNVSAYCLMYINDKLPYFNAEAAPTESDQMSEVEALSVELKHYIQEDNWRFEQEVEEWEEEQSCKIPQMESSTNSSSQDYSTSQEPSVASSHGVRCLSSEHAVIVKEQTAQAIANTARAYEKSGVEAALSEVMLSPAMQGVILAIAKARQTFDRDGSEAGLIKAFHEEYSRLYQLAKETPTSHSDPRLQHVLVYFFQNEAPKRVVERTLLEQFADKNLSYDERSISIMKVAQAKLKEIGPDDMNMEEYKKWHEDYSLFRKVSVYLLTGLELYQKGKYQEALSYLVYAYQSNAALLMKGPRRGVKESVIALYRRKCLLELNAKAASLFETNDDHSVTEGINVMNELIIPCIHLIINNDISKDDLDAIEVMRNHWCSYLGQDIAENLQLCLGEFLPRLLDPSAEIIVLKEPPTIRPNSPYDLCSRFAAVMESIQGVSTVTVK
Summary of the method: as §1

Measured: log2 ratio of Biotin-Ahx-Ub-VS probe labelling

USP24, sequence (Q9UPU5 whole entry): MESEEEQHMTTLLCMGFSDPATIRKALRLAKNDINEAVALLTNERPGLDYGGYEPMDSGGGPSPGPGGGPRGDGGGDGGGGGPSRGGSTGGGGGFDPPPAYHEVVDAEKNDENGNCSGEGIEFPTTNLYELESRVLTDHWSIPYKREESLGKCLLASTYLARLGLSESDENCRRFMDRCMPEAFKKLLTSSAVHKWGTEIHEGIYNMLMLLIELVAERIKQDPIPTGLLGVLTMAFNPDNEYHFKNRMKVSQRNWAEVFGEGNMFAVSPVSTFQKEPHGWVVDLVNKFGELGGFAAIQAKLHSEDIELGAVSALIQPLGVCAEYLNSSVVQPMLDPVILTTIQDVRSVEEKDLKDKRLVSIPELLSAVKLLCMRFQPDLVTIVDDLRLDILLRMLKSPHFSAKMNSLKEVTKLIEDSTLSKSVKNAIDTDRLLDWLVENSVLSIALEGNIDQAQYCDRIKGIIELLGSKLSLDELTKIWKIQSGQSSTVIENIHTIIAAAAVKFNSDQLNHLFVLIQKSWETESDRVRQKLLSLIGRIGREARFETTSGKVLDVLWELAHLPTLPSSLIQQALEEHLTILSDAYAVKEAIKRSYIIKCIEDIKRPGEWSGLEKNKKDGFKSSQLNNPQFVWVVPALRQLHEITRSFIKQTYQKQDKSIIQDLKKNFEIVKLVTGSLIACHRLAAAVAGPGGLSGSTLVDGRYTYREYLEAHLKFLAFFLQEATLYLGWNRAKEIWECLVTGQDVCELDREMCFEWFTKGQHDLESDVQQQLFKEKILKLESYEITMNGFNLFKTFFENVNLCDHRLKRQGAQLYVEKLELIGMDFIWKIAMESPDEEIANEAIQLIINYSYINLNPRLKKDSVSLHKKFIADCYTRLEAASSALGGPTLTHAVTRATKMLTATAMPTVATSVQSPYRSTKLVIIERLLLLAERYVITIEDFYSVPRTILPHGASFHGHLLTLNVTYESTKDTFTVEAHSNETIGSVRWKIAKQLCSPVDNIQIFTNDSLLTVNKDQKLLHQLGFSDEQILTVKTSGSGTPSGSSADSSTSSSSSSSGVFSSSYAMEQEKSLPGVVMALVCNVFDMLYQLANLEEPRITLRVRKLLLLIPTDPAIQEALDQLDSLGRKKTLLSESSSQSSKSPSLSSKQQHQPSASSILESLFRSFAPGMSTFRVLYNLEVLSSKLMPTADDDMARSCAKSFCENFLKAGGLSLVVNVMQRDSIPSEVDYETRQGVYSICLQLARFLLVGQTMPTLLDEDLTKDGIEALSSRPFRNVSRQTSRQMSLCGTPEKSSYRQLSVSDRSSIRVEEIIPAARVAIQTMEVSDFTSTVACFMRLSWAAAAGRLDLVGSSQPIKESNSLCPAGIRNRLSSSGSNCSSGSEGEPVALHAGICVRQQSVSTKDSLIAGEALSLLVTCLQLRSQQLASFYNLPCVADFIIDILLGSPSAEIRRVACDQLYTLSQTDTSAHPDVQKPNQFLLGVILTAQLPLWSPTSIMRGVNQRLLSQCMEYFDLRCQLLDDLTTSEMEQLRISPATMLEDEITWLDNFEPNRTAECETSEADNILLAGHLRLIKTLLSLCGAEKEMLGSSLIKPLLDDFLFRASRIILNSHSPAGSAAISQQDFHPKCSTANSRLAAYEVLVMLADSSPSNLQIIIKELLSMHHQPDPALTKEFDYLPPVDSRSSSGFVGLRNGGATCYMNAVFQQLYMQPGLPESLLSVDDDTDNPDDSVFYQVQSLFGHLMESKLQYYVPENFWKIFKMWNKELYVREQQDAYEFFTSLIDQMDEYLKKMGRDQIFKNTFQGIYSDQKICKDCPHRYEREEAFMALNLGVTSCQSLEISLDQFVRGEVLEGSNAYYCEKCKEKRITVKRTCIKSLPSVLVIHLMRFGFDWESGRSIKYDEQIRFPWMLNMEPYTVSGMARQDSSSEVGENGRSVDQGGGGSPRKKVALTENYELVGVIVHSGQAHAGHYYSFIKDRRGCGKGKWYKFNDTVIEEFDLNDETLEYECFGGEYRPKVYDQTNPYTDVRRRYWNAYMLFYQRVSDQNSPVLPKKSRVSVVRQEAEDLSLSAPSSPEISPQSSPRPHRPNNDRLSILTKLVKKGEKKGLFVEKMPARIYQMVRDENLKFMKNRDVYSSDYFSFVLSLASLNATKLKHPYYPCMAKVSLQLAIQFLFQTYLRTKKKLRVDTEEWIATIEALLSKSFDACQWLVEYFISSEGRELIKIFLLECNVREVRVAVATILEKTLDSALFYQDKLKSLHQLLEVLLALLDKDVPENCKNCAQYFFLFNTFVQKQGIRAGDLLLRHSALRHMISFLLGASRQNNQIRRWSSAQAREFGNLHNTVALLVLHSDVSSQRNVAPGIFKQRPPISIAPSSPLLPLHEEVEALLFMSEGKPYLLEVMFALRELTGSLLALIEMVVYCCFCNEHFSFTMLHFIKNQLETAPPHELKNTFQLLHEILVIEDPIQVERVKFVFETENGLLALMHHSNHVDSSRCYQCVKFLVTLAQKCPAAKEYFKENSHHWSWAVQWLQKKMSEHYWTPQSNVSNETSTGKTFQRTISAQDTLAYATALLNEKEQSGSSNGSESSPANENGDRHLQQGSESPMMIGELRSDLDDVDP

Cl.O=C(CCl)N1CCN(Cc2ccccc2)CC1
inactive: USP19 -0.21 | USP24 -0.611 | USP25 -0.226 | USP28 -0.511
